Consider ten molecules from PubChem BioAssay (Tox21).

Records with an inconclusive call do not appear. Entries that show only a call come without a potency. Active and inactive are the calls of the source. The call rests on the fitted dose curve; in most records, active means well fitted activation curve with a large enough effect in the repeat runs; inconclusive means weak or mixed curves; inactive means flat fitted curve, though single readings scatter.
Potency means the concentration at half of the fitted maximal effect.

A short description of the experiment: A CellTox Green Cytotoxicity Assay to monitor cytotoxicity in HepG2 cells - 8 hour (AID 1224890). Further: nearly all actives have a fitted effect of over 45% in size. The conditions noted are these: CellTox Green fluorescence; series mostly up to 76.8 µM. The method, boiled down: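 First, HepG2 cells (600/well) mixed with reagent were plated; second, after 5 h at 37 C they received compounds via pintool; third, fluorescence was measured at 0 h through 40 h at 8 h intervals.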
Take `CCCCCCCCc1ccc(O)cc1`: the Potency was 17.5 µM (active).

Regarding `CC(C)(C)c1cc([N+](=O)[O-])cc(C(C)(C)C)c1O`, the Potency result was “inactive”.

As to `Cc1cc(C(C)(C)c2cc(C)c(O)c(C)c2)cc(C)c1O`, the Potency result was “inactive”.

`CC(C)Oc1cccc(NC(=O)c2ccccc2C(F)(F)F)c1`: the Potency was 49 µM (active).

In the case of `C[C@]12CC[C@@H]3c4ccc(OC(=O)N(CCCl)CCCl)cc4CC[C@H]3[C@@H]1CC[C@@H]2O`, the Potency result was “inactive”.

For `CC(C)OC(=S)S`, the Potency result was “inactive”.

Consider `ClC1=C(Cl)[C@]2(Cl)[C@@H]3[C@@H]4C[C@@H]([C@H]5O[C@@H]45)[C@@H]3[C@@]1(Cl)C2(Cl)Cl`, for which the Potency was 49 µM (active).

As for `Oc1cc(Cl)c(Cl)c(Cl)c1`, the Potency result is “inactive”.

With `CC(=O)c1cc(C(C)(C)C)cc2c1CCC2(C)C`, the Potency result was “inactive”.

With `CCCCOCN(C(=O)CCl)c1c(CC)cccc1CC`, the Potency result was “inactive”.
